Screening results deposited in PubChem by National Center for Advancing Translational Sciences (NCATS).
This is a sample that favours compounds with a hit; in the whole collection about 18% have one here.
TGFb inhibitor = blocks TGF-b signaling; HepG2 CAGA-GFP TGF-b/SMAD3 reporter, GFP fluorescence, 18 h; TGF-beta stimulated, 500 pg/mL final; Potency, µM (highest dose often 46.1 µM), for the others: at the highest dose activity, negative = inhibition, hits mostly inhibitors; 1.2% of 410,000 active; also: potency is read from the fitted curve at half-maximal effect; % is scaled to controls: 0 for no effect and ±100 for the full control effect; nearly all actives have a fitted effect of over 65% in size
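Read-out: total well GFP (ex488/em500-530) summed from mean per-cell fluorescence. Cells: HEPG2 CAGA-GFP, 1% FBS DMEM, 18 h at 37 degrees C with 500 pg/mL final TGF-beta. Unstimulated wells served as the full-inhibition control; stimulated DMSO wells = 0%.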
IL-1B inflam inh = inhibitors of inflammasome signaling (IL-1 beta secretion); THP-1 LPS/ATP IL-1B secretion, AlphaLISA, 16 h; active compounds read low; activity change, % at 57.5 µM; 4.7% of 360,000 active; in the data active = activity change below about -50%; inconclusive = mostly about -30% to -49%; also: % is scaled to controls: 0 for no effect and ±100 for the full control effect
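Secreted IL-1B measured by AlphaLISA bead assay after 16 h compound exposure of THP-1 cells; compounds (final up to 57.5 uM) added 1 h before LPS (250 ng/mL) and ATP (1.25 mM) stimulation; lower signal means less secretion.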
DT40 TDP1 CPT = DT40-hTDP1 cell growth loss with CPT. chicken DT40 Tdp1-/-;hTDP1 cells + 20 nM CPT, ATP luminescence, 48 h. Potency, µM (doses to about 46.2 µM), for inactives: at the highest dose activity change, negative = growth inhibition, usual class: inhibitors. 12% of 420,000 active. AID 686979; also: potency is read from the fitted curve at half-maximal effect; % is scaled to controls: 0 for no effect and ±100 for the full control effect; nearly all actives have a fitted effect of over 55% in size
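Chicken DT40 Tdp1-/- cells stably complemented with human TDP1 were seeded at 400 cells/well in medium containing 20 nM camptothecin, exposed to pin-transferred compounds, and grown at 37 °C for at least 48 hr. Viability was read as ATP luminescence.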
DT40 TDP1 no CPT = qHTS for Inhibitors of human tyrosyl-DNA phosphodiesterase 1 (TDP1): qHTS in cells in absence of CPT. DT40 Tdp1-/- hTDP1 cells, no CPT, ATP luminescence, 48 h. Potency, µM (highest dose often 46.2 µM), for the others: top-dose activity change, negative = growth inhibition, actives largely listed as inhibitors. 15% of 420,000 active. AID 686978, 2013; also: potency is read from the fitted curve at half-maximal effect; % is scaled to controls: 0 for no effect and ±100 for the full control effect; nearly all actives have a fitted effect of over 55% in size
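Luminescent ATP content (CellTiter-Glo) served as the growth readout. Knockout chicken DT40 cells expressing human TDP1 were exposed to compounds without camptothecin for a minimum 48 hr at 37 °C.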
HepG2 viability = HepG2 cytotoxicity, counter-screen for TGF-b inhibitors | HepG2 CAGA-GFP viability, ATP luminescence, 18 h | Potency, µM (series often up to 46.1 µM), for the others: top-dose activity change, negative = cytotoxicity, most hits filed as cytotoxic | 0.76% of 410,000 active | AID 588856; also: potency is read from the fitted curve at half-maximal effect
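CellTiter-Glo luminescence gave cytotoxicity after 18 hours at 37 degrees C. The cells were HepG2 CAGA-GFP in 1% FBS DMEM, stimulated with 500 pg/mL TGF-beta after compound addition. %Activity was normalised to no-cell wells (complete cell-killing) and DMSO (no toxicity), and curves were fitted and classified.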
TDP1 block = inhibitors of human tyrosyl-DNA phosphodiesterase TDP1 | Q9NUW8 | recombinant TDP1, AlphaScreen DNA substrate cleavage | Potency, µM (highest dose often 130 µM), inactives show at the top dose activity change, negative = inhibition, most hits filed as inhibitors | 0.28% of 350,000 active | AID 485290; also: potency is read from the fitted curve at half-maximal effect; % is scaled to controls: 0 for no effect and ±100 for the full control effect; nearly all actives have a fitted effect of over 40% in size
Target sequence (Q9NUW8 whole entry, looked up): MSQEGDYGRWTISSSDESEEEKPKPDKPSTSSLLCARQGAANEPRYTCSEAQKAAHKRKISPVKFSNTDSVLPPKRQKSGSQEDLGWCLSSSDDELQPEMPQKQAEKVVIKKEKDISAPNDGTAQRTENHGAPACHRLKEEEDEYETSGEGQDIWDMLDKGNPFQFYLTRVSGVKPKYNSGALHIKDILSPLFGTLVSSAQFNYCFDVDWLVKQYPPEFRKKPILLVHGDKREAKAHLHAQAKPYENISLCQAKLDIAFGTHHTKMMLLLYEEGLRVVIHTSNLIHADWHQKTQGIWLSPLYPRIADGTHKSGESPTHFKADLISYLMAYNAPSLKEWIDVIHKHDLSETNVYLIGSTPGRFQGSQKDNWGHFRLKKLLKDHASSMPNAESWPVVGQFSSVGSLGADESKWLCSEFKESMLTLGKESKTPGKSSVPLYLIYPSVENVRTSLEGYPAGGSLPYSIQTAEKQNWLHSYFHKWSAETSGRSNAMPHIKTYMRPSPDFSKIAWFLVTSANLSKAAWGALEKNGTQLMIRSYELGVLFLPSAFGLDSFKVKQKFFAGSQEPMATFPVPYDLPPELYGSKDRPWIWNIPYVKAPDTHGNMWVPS
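AlphaScreen read-out: signal falls as enzyme removes the 3' tyrosine-FITC from a 5'-biotinylated DNA oligo (15 nM, 5 min, RT). Enzyme was E. coli-made recombinant Tdp1 at 1 nM, exposed to compound for 15 min beforehand; beads 10 ug/ml, 10 min.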
Numbers without * were called inactive; ? = inconclusive; . = no result given; [ ] = dose if it differs, or a comment. Unless noted, calls follow the shape of the dose curve; as a rule, active = well fitted curve in the direction sought with a large enough effect; inconclusive = small, poorly fitted or top-dose-only effect, or another doubt; inactive = no such curve, though single readings can be large; an effect the other way counts as inactive or inconclusive.

SMILES	TGFb inhibitor	IL-1B inflam inh	DT40 TDP1 CPT	DT40 TDP1 no CPT	HepG2 viability	TDP1 block
COc1ccc(CCNC(=O)Cn2nc(C)c3c(C)n(-c4ccc(C)cc4)nc3c2=O)c(OC)c1	?	.	16µM*	?	-5%	.
O=C1c2ccccc2[C@@H]2C[C@@H](O)[C@H](Nc3ccccc3-c3ccccc3)CCN12	1%	-1	?	18µM*	-9%	0%[56.1 µM]
CC(NC(=O)c1ccccc1)C(=O)OCn1nnc2ccccc2c1=O (stereo unspecified)	5%	-5	26µM*	15%	-33%	0%
C=CCSC1=N/C(=C\C=C\c2ccco2)C(=O)S1	?	-9	23µM*	18µM*	-18%	2%
CC(C)(C)c1ccc(C(=O)OCC(=O)Nc2sc3c(c2C#N)CCC3)cc1	6%	2	?	?	25%	0%
CCOC(=O)N1CCC(N2Cc3cccc(C(=O)Nc4ccc(OC)c(OC)c4)c3C2=O)CC1	7%	?	18µM*	?	-19%	2%
Cn1cc(CN(C(=O)Nc2ccc(Cl)c(Cl)c2)C2CCCCC2)c2ccccc21	-5%	.	2.3µM*	4.1µM*	-5%	5%
CCCC(=O)NNc1c2ccccc2nc2ccccc12	-5%	-18	-11%	?	-20%	6%
Cc1ccc(N(CC(=O)NC(C)(C)C)C(=O)CCC(=O)Nc2ccccn2)cc1	4%	9	-23%	-5%	1%	.
CCOc1ccc(NS(=O)(=O)c2cc(C(=O)N3CCN(c4ccccc4O)CC3)ccc2Cl)cc1	?	-11	-30%	?	-28%	0%
Cn1nc(-c2ccc(N3CCOCC3)c(NS(=O)(=O)c3ccc(Cl)cc3)c2)c2ccccc2c1=O	-9%	9	18µM*	26µM*	-2%	7%
CC(Oc1ccccc1)C(=O)Nc1nc2ccc(S(N)(=O)=O)cc2s1 (stereo unspecified)	0%	.	?	?	-10%	5%
N#Cc1c(NC(=O)COC(=O)c2ccc(O)cc2O)sc2c1CCC2	-1%	18	?	?	1%	22µM*
CC(=O)N1CCCc2cc(S(=O)(=O)Nc3cccc(C)c3C)ccc21	0%	10	?	?	-2%	6%
CN(C)c1ccc(C=C(c2nnnn2-c2ccccc2)c2nnnn2-c2ccccc2)cc1	4%	-14	21µM*	16µM*	-2%	-5%
O=C(NCC1CC1)c1csc([C@@H]2O[C@H](CO)[C@H](O)[C@H](O)[C@H]2O)n1	-2%	36	9%	8%	12%	.
CC(C)=CC[C@@H](O)C1=CC(=O)c2c(O)ccc(O)c2C1=O	.	.	.	.	.	21%
Cc1noc(C)c1-c1ccc2ncnc(NCc3ccccc3Cl)c2c1	.	.	.	.	.	6%
COc1ccc(C2=NOC(C)(c3nnc(-c4ccccc4)o3)C2)cc1 (stereo unspecified)	-23%	-21	-24%	5%	-66%	.
COc1ccc(-c2nc(N/N=C(\C)c3ccc(O)cc3)c3ccccc3n2)cc1	14µM*	-8	21µM*	7.3µM*	-94%	3%
CCOc1ccc(NC(=O)CN(c2ccc(CC)cc2)S(=O)(=O)c2c(C)noc2C)cc1	-1%	.	12µM*	13µM*	-10%	12%
COc1ccc(Cc2c(-c3ccco3)nc3ccc(Br)cn23)c(C)c1	16µM*	-23	21µM*	?	16µM*	.
CC(=O)c1ccc(NC(=O)C2CCC(CNS(=O)(=O)c3ccc(Br)s3)CC2)cc1 (stereo unspecified)	1%	.	11%	-14%	10%	5%
CC(C)CN(C)C(=O)CCc1nnc(Cc2ccc(-c3ccccc3)cc2)o1	?	12	?	12µM*	-36%	5%
CCN(CC)CCCNC(=O)CCC(=O)Nc1ccc2nc(N3CCC(C)CC3)cc(C)c2c1	?	-14	?	?	-57%	1%
SMILES	TGFb inhibitor	IL-1B inflam inh	DT40 TDP1 CPT	DT40 TDP1 no CPT	HepG2 viability	TDP1 block
CCOC(=O)c1c(-c2ccc(F)cc2)csc1NC(=O)c1c(-c2ccccc2)noc1C	-2%	-4	?	21µM*	-40%	3%
CCOC(=O)c1c(NC(=O)C(NCCN(C)C)c2ccccc2)sc2c1CCCC2 (stereo unspecified)	?	-108*	0.65µM*	2.1µM*	-105%	1%[0.0935 µM]
COc1cccc(C(=O)Nc2ccc3nc(SCc4ccc(C)cc4)sc3c2)c1	?	.	16µM*	16µM*	-47%	-1%
O=C(Nc1nc(=S)ss1)c1c(F)cccc1F	?	25	-5%	-25%	10%	7%
O=C(Nc1ccccc1Oc1cccnc1)C1CCCN(Cc2cccc(Cl)c2)C1 (stereo unspecified)	-12%	-9	-30%	-16%	-40%	1%
Cc1cc(C)nc(N2CCCC(C(=O)NC3CC3)C2)n1 (stereo unspecified)	4%	-7	-1%	-10%	6%	12%
CCCc1nn2c(=O)cc(COC(=O)c3cccc(NC(=O)COc4ccc(F)cc4)c3)nc2s1	4%	.	1%	-11%	4%	-6%
COC(=O)c1cc2oc3ccccc3c2n1Cc1nc(-c2ccccc2Cl)oc1C	-1%	.	-17%	-16%	-14%	1%
COc1cccc(CCNC(=O)c2c(O)nc3c(C)cccn3c2=O)c1	0%	.	18µM*	?	-20%	1%
CCOC(=O)c1cc(Br)c(=O)n2ccccc12	-5%	11	-15%	?	-1%	1%
COc1cc2sc(-c3ccc(S(C)(=O)=O)cc3)c(-c3ccc4c(c3)OCO4)c2cc1OC	9%	-15	-10%	?	-14%	0%
CCOc1ccc(NC(=O)c2ccc(N3CC4CC(C3)c3cccc(=O)n3C4)c(N)c2)cc1 (stereo unspecified)	10%	67	?	-21%	6%	2%
CCOc1ccccc1NC(=O)CN1C(=O)C2(SCC(=O)N2c2cccc(F)c2)c2ccccc21 (stereo unspecified)	11%	.	?	-17%	0%	2%
CCOc1ccc(NC(=O)[C@H]2O[C@@H]3OC(C)(C)O[C@@H]3[C@H]3OC(C)(C)O[C@H]32)cc1	-34%	.	?	?	-31%	3%
Cn1c(NCc2cccnc2)nc2cc(-c3cccc(C(=O)NCCO)c3)sc2c1=O	-9%	?	9.2µM*	-23%	-4%	.
COC(=O)C1=C(C)N(Cc2cccnc2)C(=O)/C1=C\c1sccc1C	13%	-53*	-23%	-22%	-17%	8%
